High-throughput results from PubChem BioAssay.
Hits are enriched below; roughly 11% of the tested compounds scored in any of these assays.
VDR inhibitor = blocks the human vitamin D receptor | P11473 | VDR-SRC2-3 peptide fluorescence polarization, 2 h | Potency, µM, for inactives: max response, negative = inhibition, usual class: inhibitors | 400,000 tested, 0.93% active; also: % is scaled to controls: 0 for no effect and ±100 for the full control effect
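Measured by FP: displacement of SRC2-3 coactivator peptide from VDR by library compounds, following a two-hour ambient incubation.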
JMJD2A Tudor = blocks the human JMJD2A Tudor domain. AlphaScreen JMJD2A-Tudor / H3K4me3 peptide binding. Potency, µM (top dose mostly 114 µM), for inactives: at the highest dose activity change, negative = inhibition, actives largely listed as inhibitors. 390,000 tested, 4.4% active. AID 504339; also: % is scaled to controls: 0 for no effect and ±100 for the full control effect; nearly all actives have a fitted effect of over 50% in size
HP1b binding inh = inhibitors of HP1-beta chromodomain binding to methylated histone tails | P83916 | AlphaScreen HP1-beta / biotin-H3K9me3 peptide binding | Potency, µM (doses to about 114 µM), without a hit: at the highest dose activity change, negative = inhibition, hits mostly inhibitors | 390,000 tested, 0.56% active | AID 540317; also: nearly all actives have a fitted effect of over 70% in size
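Compound inhibition of the preformed complex between 50 nM HP1-beta and 50 nM biotinylated H3K9me3 peptide was read by AlphaScreen. Buffer was PBS pH 7.4 with 0.01% Tween-20. Incubations ran 30 min at room temperature, with 10 ug/mL donor/acceptor beads.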
BAZ2B inh = blocks human BAZ2B. Q9UIF8. AlphaScreen BAZ2B-H3K14Ac peptide displacement. Potency, µM (top dose mostly 114 µM), without a hit: top-dose activity change, negative = inhibition, usual class: inhibitors. 360,000 tested, 4.4% active. AID 504333; also: % is scaled to controls: 0 for no effect and ±100 for the full control effect; nearly all actives have a fitted effect of over 60% in size
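In this displacement format the biotinylated H3(5-23) peptide acetylated at Lys14 serves as ligand at 50 nM, with BAZ2B at 50 nM in PBS pH 7.4 containing 0.01% Tween-20. Donor and acceptor beads are 10 ug/mL final.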
PLK1 PBD block = PLK1 (human) polo-box domain binding inhibition. P53350. Plk1 PBD binding of FITC phosphopeptide, fluorescence polarization. Potency, µM, for the others: max response, negative = inhibition, most hits filed as inhibitors. 360,000 tested, 2.8% active. AID 720504; also: series mostly up to about 57 µM; % is scaled to controls: 0 for no effect and ±100 for the full control effect; nearly all actives have a fitted effect of over 65% in size
G9a block = blocks human histone lysine methyltransferase G9a. Q96KQ7. G9a H3K9 monomethylation, AlphaScreen, 2 h. Potency, µM (highest dose often 102 µM), for the others: top-dose activity, negative = inhibition, actives largely listed as inhibitors. 350,000 tested, 8.8% active. AID 504332; also: % is scaled to controls: 0 for no effect and ±100 for the full control effect; nearly all actives have a fitted effect of over 75% in size
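Using a bead-based AlphaScreen, monomethylated H3K9 product from 2 h room-temperature reactions (G9a 20 nM, peptide 500 nM, SAM 20 uM) was detected with 0.5 ug/mL rabbit anti-H3K9me1 antibody.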
Active calls of the source: *; ? = inconclusive; . = no result given; ! = repeats disagree; [ ] = another dose, or the depositor's remark. Calls follow the shape of the dose curve; as a rule, active = well fitted curve in the direction sought with a large enough effect; inconclusive = small, poorly fitted or top-dose-only effect, or another doubt; inactive = no such curve, though single readings can be large; an effect the other way counts as inactive or inconclusive. Potency is read from the fitted curve at half-maximal effect.

SMILES	VDR inhibitor	JMJD2A Tudor	HP1b binding inh	BAZ2B inh	PLK1 PBD block	G9a block
CCCN1C=CC(=C/C=C(\C#N)C(=O)OCC)C=C1	.	.	.	50.1µM*	.	?
S=C1NCCOCCOCCOCCN1	11.5%	1.6%	29.4%	-1.3%	-1.0%	-58.6%
CCCCN(C(=O)CSc1nncn1-c1ccccc1OC)c1c(N)n(Cc2ccccc2)c(=O)[nH]c1=O	-7.4%	-20.7%	24.0%	-2.7%	-0.5%	56.2µM*
CC(NC(=O)[C@@H](C)NC(=O)[C@@H]1Cc2ccccc2CN1C(=O)OC(C)(C)C)c1ccccc1 (stereo partly specified)	-5.0%	-19.9%	34.6%	2.9%	-2.0%	-43.9%
Cn1cccc1CNC1CCCCC1	6.7%	-15.3%	6.8%	-31.6%	-1.5%	50.1µM*
CC(C)OC(=S)N/C(=N\S(=O)(=O)c1ccccc1)c1ccccc1	7.6%	-33.6%	-4.8%	-0.4%	?	11.2µM*
CN1C(=S)SC(C)(NO)C1(C)C (stereo unspecified)	?	22.4µM*	?	?	?	?
Cc1ccc(/C=C/C(=O)N2CCc3ccccc32)o1	?	39.8µM*	44.7µM*	44.7µM*	?	22.4µM*
COc1ccc(-c2noc(CSCC(=O)Nc3cccc(C(F)(F)F)c3)n2)cc1OC	0.6%	-13.5%	0.5%	-1.5%	.	4.8%[59 µM]
Cc1ccc2nc(NC(=O)CCCc3nc4ccccc4s3)sc2c1	-28.7%	-29.5%	38.4%	-6.1%	?	?
CC(=O)N1CCc2cc(S(=O)(=O)Nc3ccc(C)c(C)c3)ccc21	.	-6.1%	.	.	.	.
O=C1CS/C(=N\N=C\c2ccco2)N1c1ccccc1	-0.3%	?	2.2%	50.1µM*	-29.6%	?
Cc1nc2[nH]onc2c2nccc(=O)c12	8.3%	-6.2%	28.9%	-1.2%	-9.8%	14.1µM*
Cc1ccc(NC(=O)c2sc(-n3nc(C)c(CCC(C)C)c3C)nc2C)cc1C	8.3%	9.9%	54.8%	?	.	?
COC(=O)C1=C(C(=O)OC)SC2(S1)C(C(=O)OC)=C(C(=O)OC)SC1=C2c2cccc(C)c2NC1(C)C	-21.6%	?	-21.7%	?	-13.0%	31.6µM*
Cc1cc(C)c[n+](C(C)C(=O)c2ccc(-c3ccccc3)cc2)c1 (stereo unspecified)	9.1%	3.5%[57.1 µM]	33.5%	-6.8%	-9.3%	1.9%[59 µM]
COc1ccccc1C(=O)Nc1cccc(C(=O)OCc2cc(=O)n3nc(C)sc3n2)c1	-7.9%	-17.5%	8.9%	-4.3%	.	1.0%[59 µM]
CCN(CC)S(=O)(=O)c1ccc(NC(=O)c2cc3ccc4cccnc4c3[nH]2)cc1	1.0%	-10.0%	23.9%	1.6%[57.1 µM]	.	-5.5%[59 µM]
C=CCn1c(-c2cccc(OC)c2)nc2nc3ccccc3nc21	-5.7%	1.1%	11.5%	10.0%	-9.3%	-7.3%[59 µM]
Cc1occc1C(=O)Nc1ccccc1NC(=O)c1ccoc1C	-17.8%	89.1µM*	-7.1%	.	-26.2%	.
COc1ccc(-n2c(=O)c(CCc3ccccc3)nc3cnc(N4CCOCC4)nc32)cc1	3.2%	.	.	.	.	-0.1%[0.501 µM]
Cc1ccc(C(=O)c2coc3cc([N+](=O)[O-])c(O)c([N+](=O)[O-])c23)cc1	-18.7%	56.2µM*	?	44.7µM*	?	8.91µM*
COc1ccc(C(=O)/C=C/c2cn(CN3CCN(C)CC3)c3ccccc23)cc1	-8.6%	-33.1%	22.7%	3.9%	2.4%	23.0%
O=C(c1ccc(Cl)nc1)c1cccs1	?	-0.7%	-25.6%	8.7%	3.9%	13.0%[12.7 µM]
CCCCCC(=O)Cc1cc(O)cc(O)c1C(=O)Oc1cc(CC(=O)CCCCC)c(C(=O)O)c(OC)c1	-1.7%	.	.	.	.	.
CCN(CC)CCN(C(=O)c1ccc(S(=O)(=O)N2CCCC2)cc1)c1nc2cc(C)cc(C)c2s1	-10.2%	-33.8%	3.9%	-28.2%	-5.4%	?
S=c1[nH]nc(C23CC4CC(CC(C4)C2)C3)n1Cc1ccco1	10.2%	50.1µM*	3.8%	?	-6.7%	-8.7%[0.0925 µM]
COc1ccc(S(=O)(=O)Nc2c(C(=O)O)[nH]c3ccc(OC)cc23)cc1	-7.5%	20µM*	-30.1%	?	?	7.94µM*
